According to PubChem BioAssay (EPA / NIEHS):
Active and inactive are the calls of the source. The calls were made as follows: active = hit-call score of the fitted dose curve at least 0.9, where 1 is the maximum; inactive = score below 0.9.

Tests used:
[1] = read-out: Interferon-gamma inducible Protein 10 (IP10), CXCL10 (gene 3627); assay: BSK_hDFCGF_IP10: BioMAP Diversity Plus: hDFCGF Assay for Interferon-gamma inducible Protein 10 (IP10) Biomarker Activity (AID 2283053); conditions: primary human foreskin fibroblasts; actives raise or lower the signal
Method in brief: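 ELISA read-out of IP-10 (CXCL10) from primary human skin fibroblasts, 24 h after compound addition. Gain or loss of signal versus DMSO baseline, bidirectional curve fitting.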

[2] = read-out: Urokinase-type plasminogen activator receptor (uPAR), PLAUR (gene 5329); assay: BSK_CASM3C_uPAR: BioMAP Diversity Plus: CASM3C Assay for Urokinase-type plasminogen activator receptor (uPAR) Biomarker Activity (AID 2283054); conditions: primary human coronary artery smooth muscle cells; actives raise or lower the signal;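 also: cell-surface uPAR protein level quantified by ELISA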
[3] = read-out: Vascular cell adhesion molecule 1 (VCAM1), VCAM1 (gene 7412); assay: BSK_CASM3C_VCAM1: BioMAP Diversity Plus: CASM3C Assay for Vascular cell adhesion molecule 1 (VCAM1) Biomarker Activity (AID 2283055); conditions: primary human coronary artery smooth muscle cells; actives raise or lower the signal;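 also: VCAM-1 protein level quantified by ELISA on the cells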
[4] = read-out: Collagen III, COL3A1 (gene 1281); assay: BSK_hDFCGF_CollagenIII: BioMAP Diversity Plus: hDFCGF Assay for Collagen III Biomarker Activity (AID 2283056); conditions: primary human foreskin fibroblasts; actives raise or lower the signal
Method in brief: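 ELISA read-out of collagen III from human skin fibroblast cultures sampled 24 h post-dosing. Values were derived by bidirectional fitting relative to the DMSO vehicle control.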

[5] = read-out: Epidermal growth factor receptor (EGFR), EGFR (gene 1956); assay: BSK_hDFCGF_EGFR: BioMAP Diversity Plus: hDFCGF Assay for Epidermal growth factor receptor (EGFR) Biomarker Activity (AID 2283057); conditions: primary human foreskin fibroblasts; actives raise or lower the signal
Method in brief: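 ELISA readout of EGFR on human dermal fibroblasts (primary foreskin cells), 24 h post-dosing; bidirectional curve fit vs DMSO baseline, gain or loss of signal scored.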

[6] = read-out: Interleukin-8 (IL8), CXCL8 (gene 3576); assay: BSK_hDFCGF_IL8: BioMAP Diversity Plus: hDFCGF Assay for Interleukin-8 (IL8) Biomarker Activity (AID 2283058); conditions: primary human foreskin fibroblasts; actives raise or lower the signal
Method in brief: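 Cells used are human skin primary fibroblasts. Chemical is added, cultures run 24 h, then IL-8 is quantified by ELISA, and gain or loss versus DMSO control is fitted in both directions.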

[7] = BSK_hDFCGF_Proliferation: Cell Proliferation Assessment in the BioMAP Diversity Plus: hDFCGF Assay (AID 2283059); conditions: primary human foreskin fibroblasts;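 also: curves fitted for both rise and fall of signal versus DMSO baseline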
Method in brief: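 Steps: dose primary human dermal fibroblasts (foreskin); […] fix in 10% TCA; stain with 0.1% SRB; read 560 nm; fit gain or loss of signal against DMSO.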

[8] = read-out: Macrophage colony-stimulating factor (MCSF), CSF1 (gene 1435); assay: BSK_hDFCGF_MCSF: BioMAP Diversity Plus: hDFCGF Assay for Macrophage colony-stimulating factor (MCSF) Biomarker Activity (AID 2283060); conditions: primary human foreskin fibroblasts; actives raise or lower the signal
Method in brief: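 Primary human foreskin fibroblasts dosed with chemical; 24 h later, M-CSF quantified by ELISA; curves fitted in both directions vs DMSO negative control.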

[9] = BSK_hDFCGF_SRB: Viability Assessment in the BioMAP Diversity Plus: hDFCGF Assay (AID 2283061); conditions: primary human foreskin fibroblasts;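 also: cells exposed to compound for 24 h before the read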
Method in brief: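 Readout is SRB absorbance at 560 nm, reflecting total protein in parallel cultures of human foreskin fibroblasts harvested 24 h after chemical dosing. Activity was fitted bidirectionally relative to DMSO.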

[10] = read-out: TIMP metallopeptidase inhibitor 1 (TIMP1), TIMP1 (gene 7076); assay: BSK_hDFCGF_TIMP1: BioMAP Diversity Plus: hDFCGF Assay for TIMP metallopeptidase inhibitor 1 (TIMP1) Biomarker Activity (AID 2283062); conditions: primary human foreskin fibroblasts; actives raise or lower the signal
Method in brief: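 Human skin fibroblasts (primary), hDFCGF system; compound exposure 24 h; TIMP-1 by ELISA; bidirectional fit vs DMSO negative control; overt cytotoxicity by SRB in parallel wells.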

Measured: AC50

CCCC(=O)OCC
not listed: [10]
inactive: all other assays above

CCOCCO
not listed: [10]
inactive: all other assays above

CCCN(C1CCN(C(=O)C2CCNCC2)CC1)[C@@H]1CCc2ccc(OC)cc2C1
not listed: [10]
inactive: all other assays above

CC(C)c1cccc(C(C)C)c1N1C(=O)c2ccc(O)cc2C1=O
active: [1] 27.9 µM | [2] 20 µM | [3] 16.9 µM | [7] 9.91 µM | [8] 14.7 µM | [9] 14.9 µM
inactive: [4] | [5] | [6]

O=C1CCC(N2C(=O)c3ccccc3C2=O)C(=O)N1 (centres undefined)
not listed: [10]
inactive: all other assays above

COC(=O)c1c(Cl)c(Cl)c(C(=O)OC)c(Cl)c1Cl
not listed: [10]
inactive: all other assays above

CC(C)CC(C)(O)C#CC(C)(O)CC(C)C (centres undefined)
not listed: [10]
inactive: all other assays above

CC1(C)C(=O)N(Br)C(=O)N1Br
not listed: [10]
inactive: all other assays above

CCCCCCCCO
not listed: [10]
inactive: all other assays above

CN(C)c1ccc(Cc2ccc(N(C)C)cc2)cc1
active: [2] 2.98 µM | [7] 3 µM
not listed: [10]
inactive: all other assays above

CC(C)=CCCC(C)CCO (centres undefined)
active: [7] 26.4 µM
inactive: all other assays above

O=C(O)CCN(C1(C(=O)NO)CCCC1)S(=O)(=O)c1ccc(Oc2ccc(F)cc2)cc1
inactive: all assays above

CC[C@H]1OC(=O)[C@H](C)[C@@H](O[C@H]2C[C@@](C)(OC)[C@@H](O)[C@H](C)O2)[C@H](C)[C@@H](O[C@@H]2O[C@H](C)C[C@H](N(C)C)[C@H]2O)[C@](C)(O)C[C@@H](C)C(=O)[C@H](C)[C@@H](O)[C@]1(C)O
inactive: all assays above

CCc1cc(SCc2sc(-c3ccc(C(F)(F)F)cc3)nc2CN2CCN(c3ccc(OC)cc3)CC2)ccc1OCC(=O)O
active: [1] 2.18 µM | [2] 15.3 µM | [3] 33 µM | [4] 3.97 µM | [5] 1.94 µM | [6] 5.15 µM | [7] 1.68 µM | [8] 3.28 µM | [9] 2 µM | [10] 2.53 µM

Clc1nc(Cl)c(Cl)c(Cl)c1Cl
not listed: [10]
inactive: all other assays above

CNS(=O)(=O)c1cc(C(=O)N2CCC(CCN3C4CCC3CC(n3c(C)nc5ccccc53)C4)(c3cccc(F)c3)CC2)c(Cl)cc1F (centres undefined)
active: [3] 6.7 µM | [4] 20 µM | [7] 11.5 µM | [9] 24.8 µM
inactive: all other assays above

O=C(CCCCCCCCc1cccnc1)N1CCC(C=C(c2ccccc2)c2ccccc2)CC1
active: [1] 9 µM | [2] 39.2 µM | [3] 37.9 µM | [4] 4.91 µM | [6] 10.7 µM | [7] 5.65 µM | [8] 7.88 µM | [9] 7.83 µM | [10] 7.71 µM
inactive: [5]

NC(=O)NO
inactive: all assays above

O=C(O)c1cccc(N(Cc2cccnc2)c2ccc(OC(F)F)c(OC(F)F)c2)c1
inactive: all assays above

Nc1cccc(N)c1
active: [7] 0.148 µM
inactive: all other assays above

CCNc1ccccc1
inactive: all assays above
